Source: PubChem
ARNT-TACC3 inh = disruptors of ARNT/TACC3 protein interaction, primary screen, biochemical, AlphaScreen, single concentration | Transforming acidic coiled-coil-containing protein 3 (Homo sapiens), Q9Y6A5 | AlphaScreen His-ARNT PAS-B/GST-TACC3 binding, luminescence; TACC3 fragment carries E629A point mutation | 0.66% of 390,000 active | inhibition, % at 9.99 µM | AID 623870, 2012;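 active means mean inhibition of replicates at least 50% and at least half of replicates each reaching 50%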;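 further: 0% = complete ARNT plus TACC3 wells and 100% = ARNT alone without TACC3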
GSIS activator = GLuc luminescence reporter in INS-1E cells, primary screen for activators of glucose-dependent secretion of insulin. AID 743287, 2014. activation, % at 16.6 µM. INS-1E GLuc reporter insulin secretion, 2-3 h. 0.61% of 370,000 active;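 active means lowest replicate activation of at least 40%, so every replicate reaches that level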;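 further: 0% = median of neutral control wells and 100% = median of IBMX positive control wells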
hiPSC survival = enhancers of single-cell hiPSC survival, primary screen, ATPlite luminescence | 100% = ROCK inhibitor wells, 0% = DMSO | survival enhancement, % at 20 µM | 0.044% of 360,000 active | AID 602274, 2012; in the data active means survival enhancement above about 18%;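 further: cells exposed to compounds for 16 hours before the ATP read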
CendR NRP1 mod = modulators of CendR peptide binding to NRP-1, primary screen, biochemical, fluorescence polarization, uHTS. 0.85% of 360,000 active. Neuropilin-1 (Homo sapiens), O14786. inhibition, % at 25 µM. FAM-RPARPAR peptide binding to NRP-1;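 active means inhibition or corrected inhibition above about 18%, plus a signal ratio from 0.5 to 1.5, limit read from the data, passing the limit was not always enough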
ABCB6 inh 2 = ABCB6 transporter inhibitors, primary screen, K562-ABCB6 cells, flow cytometry, MLPCN library; 0.19% of 360,000 active; K562-ABCB6 porphyrin accumulation, 1 h; active compounds read low; ATP-binding cassette sub-family B member 6 (Homo sapiens), Q9NP58; fluorescence ratio to DMSO, % at 10 µM;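 active means fluorescence ratio to DMSO below 75%, the collection mean minus 3 SD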;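 further: signal is porphyrin accumulated inside mitochondria; 100% equals median channel fluorescence of DMSO control wells; lower ratio means ABCB6 inhibition with less porphyrin fluorescence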
Target sequence (Q9NP58 whole entry, looked up): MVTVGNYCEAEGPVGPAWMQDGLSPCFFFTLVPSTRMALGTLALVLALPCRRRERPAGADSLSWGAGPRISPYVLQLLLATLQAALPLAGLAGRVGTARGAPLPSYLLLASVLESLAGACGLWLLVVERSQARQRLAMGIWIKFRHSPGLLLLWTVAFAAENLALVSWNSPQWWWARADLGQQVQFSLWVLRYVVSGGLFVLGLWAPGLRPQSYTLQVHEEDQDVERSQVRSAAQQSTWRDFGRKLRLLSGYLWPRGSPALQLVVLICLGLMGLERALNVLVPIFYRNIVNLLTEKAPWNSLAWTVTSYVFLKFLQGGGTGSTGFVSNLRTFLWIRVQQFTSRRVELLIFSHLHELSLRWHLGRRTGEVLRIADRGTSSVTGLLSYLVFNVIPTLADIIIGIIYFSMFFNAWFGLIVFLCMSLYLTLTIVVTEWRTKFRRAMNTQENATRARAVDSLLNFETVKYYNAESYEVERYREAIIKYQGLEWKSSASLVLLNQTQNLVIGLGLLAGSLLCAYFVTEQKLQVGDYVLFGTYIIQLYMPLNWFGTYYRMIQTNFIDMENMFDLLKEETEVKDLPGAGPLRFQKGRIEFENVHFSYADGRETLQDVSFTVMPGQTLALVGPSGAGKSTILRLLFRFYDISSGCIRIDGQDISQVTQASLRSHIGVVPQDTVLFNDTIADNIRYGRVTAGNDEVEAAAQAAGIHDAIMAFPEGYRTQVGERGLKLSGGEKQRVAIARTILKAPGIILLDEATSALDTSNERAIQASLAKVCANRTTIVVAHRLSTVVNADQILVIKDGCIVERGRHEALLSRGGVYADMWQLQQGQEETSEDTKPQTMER
* hit, by the source's call; ! = a repeat was not active. Sampled rows, rich in hits. Any-hit rate of the full collection: about 1.8%.

Screening C[C@@H]1CC2=C(C(=O)OC(C)(C)O2)[C@H](c2ccc(F)cc2)O1 returned GSIS activator 56*, hiPSC survival 0, CendR NRP1 mod 3 and ABCB6 inh 2 125.
Screening COC(C[C@H]1O[C@@H]1C(=O)COCc1ccccc1)OC returned GSIS activator -2.
For O=C(C[C@H]1C[C@H]2c3cc(NC(=O)c4ccc5c(c4)OCO5)ccc3O[C@H]2[C@H](CO)O1)NCc1ccc(Cl)cc1 the results were ARNT-TACC3 inh -13 and GSIS activator -2.
For CCOc1ncccc1C(=O)Nc1ccccc1F the results were ARNT-TACC3 inh 5, GSIS activator 77*, hiPSC survival 0, CendR NRP1 mod 4 and ABCB6 inh 2 97.
`Cc1ccc(S(=O)(=O)Nc2cccc3ncccc23)s1` gave ARNT-TACC3 inh 70*, GSIS activator 12, hiPSC survival -1, CendR NRP1 mod -21 and ABCB6 inh 2 93.
Screening Cc1cc(C)nc(N/N=C/c2sccc2C)n1 returned ARNT-TACC3 inh -2, GSIS activator 6, hiPSC survival 2, CendR NRP1 mod -14 and ABCB6 inh 2 83.
Screening COc1ccc(CCNC(=O)C(C)Sc2ccccc2)cc1OC (centres undefined) returned ARNT-TACC3 inh 0, hiPSC survival -1, CendR NRP1 mod 9 and ABCB6 inh 2 91.
Cc1ccc(Cl)cc1NS(=O)(=O)c1ccccc1 was read as ARNT-TACC3 inh -2, GSIS activator -12, hiPSC survival -2, CendR NRP1 mod -59 and ABCB6 inh 2 101.
`CC1(C)SC2c3ccccc3C(=O)N2[C@@H]1C(=O)NC1CC1` (some centres undefined) gave ARNT-TACC3 inh -12, GSIS activator 42*, hiPSC survival 0, CendR NRP1 mod -6 and ABCB6 inh 2 97.
Screening COc1ccc(-c2cc(NC=O)c3ncc(-c4ccc(OC)c(OC)c4)n3c2)cc1OC returned hiPSC survival -1, CendR NRP1 mod -30 and ABCB6 inh 2 103.
C[C@H](CO)N1C[C@H](C)[C@@H](CN(C)C(=O)c2cccc(F)c2)Oc2cc(-c3ccncc3)ccc2S1(=O)=O was read as GSIS activator -6.
For C[N+](C)(CCOc1ccccc1)Cc1ccccc1 the results were ARNT-TACC3 inh -4, hiPSC survival 1, CendR NRP1 mod -17 and ABCB6 inh 2 106.
C[C@H](CO)N1C[C@H](C)[C@@H](CN(C)Cc2ccc3c(c2)OCO3)OCc2ccccc2-c2c(n(C)c3ccccc23)C1=O was read as GSIS activator -29.
Screening Cn1c(=O)cc2c3c(c(N4CCCCC4)ccc31)C(=O)c1ccccc1-2 returned GSIS activator -3, hiPSC survival 0, CendR NRP1 mod 58* and ABCB6 inh 2 165.
`Cc1cnc(C(=O)OCC(=O)N2CC(C)CC(C)C2)cn1` (centres undefined) gave ARNT-TACC3 inh 3, GSIS activator 17, hiPSC survival 0, CendR NRP1 mod 6 and ABCB6 inh 2 99.
`O=C(CNC(=O)c1ccco1)N/N=C/c1ccc(C(=O)O)cc1` gave ARNT-TACC3 inh 20, GSIS activator 48*, hiPSC survival 4, CendR NRP1 mod -2 and ABCB6 inh 2 98.
Screening Cc1ccccc1C(=O)Oc1cc(N)n(S(C)(=O)=O)n1 returned ARNT-TACC3 inh 2, GSIS activator -2, hiPSC survival 0, CendR NRP1 mod 18* and ABCB6 inh 2 98.
Screening C[C@H](CO)N1C[C@H](C)[C@@H](CN(C)C(=O)Nc2cccc3ccccc23)OCCCC[C@H](C)Oc2ccc(NC(=O)CCCN(C)C)cc2C1=O returned ARNT-TACC3 inh 18 and GSIS activator -1.
`CN1C(=O)c2cc(NC(=O)c3cscn3)ccc2OC[C@@H]2O[C@@H](CC(=O)N3CCCCC3)CC[C@H]21` gave ARNT-TACC3 inh -11 and GSIS activator 12.
Screening COc1cc(O)c(/C=N/NC(=O)c2ccncc2)c(OC)c1[N+](=O)[O-] returned ARNT-TACC3 inh 65*, GSIS activator -9, hiPSC survival -1, CendR NRP1 mod 1 and ABCB6 inh 2 94.
For ClC(Cl)(c1nnnn1-c1ccccc1)c1nnnn1-c1ccccc1 the results were ARNT-TACC3 inh -4, GSIS activator 139*, hiPSC survival -1, CendR NRP1 mod -2 and ABCB6 inh 2 78.
Screening COc1ccccc1NC(=O)N1CCCCN2[C@H](CO)[C@H](c3ccc(-c4ccccc4)cc3)[C@@H]2C1 returned ARNT-TACC3 inh 21.
COc1cc(CNCCO)cc(Br)c1OCc1ccccc1Cl was read as ARNT-TACC3 inh 0, hiPSC survival -3, CendR NRP1 mod -17 and ABCB6 inh 2 97.
Screening O=C(NCCCN1CCOCC1)c1ccc2c(=O)n(-c3ccc(F)c(Cl)c3)c(=S)[nH]c2c1 returned ARNT-TACC3 inh 0, GSIS activator -20, hiPSC survival 0, CendR NRP1 mod 24* and ABCB6 inh 2 83.
CC1CNCCN1S(=O)(=O)c1cccc2cnccc12 (centres undefined) was read as ARNT-TACC3 inh -1, hiPSC survival 20*!, CendR NRP1 mod 11 and ABCB6 inh 2 102.
Screening COc1ccc(CC(=O)c2ccc(OC)c(OC)c2)cc1 returned ARNT-TACC3 inh 0, GSIS activator 71*, hiPSC survival 0, CendR NRP1 mod 0 and ABCB6 inh 2 94.
For O=C(Nc1cccc(F)c1)NC1(C(=O)N2CCC(O)CC2)CCCCC1 the results were ARNT-TACC3 inh -3, GSIS activator 1, hiPSC survival -1, CendR NRP1 mod 24* and ABCB6 inh 2 99.
For CCC(=O)N1CCc2cc(OC)c(OC)cc2C1COc1ccccc1OC (centres undefined) the results were ARNT-TACC3 inh 9, GSIS activator 48*, hiPSC survival -1, CendR NRP1 mod 0 and ABCB6 inh 2 98.
Screening C[C@H](CO)N1C[C@H](C)[C@@H](CN(C)C(=O)Nc2ccc3c(c2)OCO3)OCc2ccccc2-c2ccccc2C1=O returned GSIS activator 9.
Screening O=C(Nc1ncn[nH]1)c1ccc(Cl)c(Cl)c1 returned ARNT-TACC3 inh 5, GSIS activator 44*, hiPSC survival 0, CendR NRP1 mod -7 and ABCB6 inh 2 95.
`Cc1ccc(S(=O)(=O)N(C)C[C@@H]2Oc3ncc(-c4ccncc4)cc3C(=O)N([C@H](C)CO)C[C@H]2C)cc1` gave GSIS activator -4.
CC(=O)NCCN=Cc1sc2ccccc2c1O was read as ARNT-TACC3 inh 2, hiPSC survival -5, CendR NRP1 mod 3 and ABCB6 inh 2 89.
